In PubChem BioAssay (NCI):
The panel holds about 83,000 compounds, 20% with a hit somewhere; the sample as a whole holds those more often.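 For each line, cells grew in 96-well plates with the test compound present at a single concentration for 48 hours.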 Active and inactive are the calls of the source. How the source made its calls: active means growth percent below 10; inactive means the rest.

tested on: HCT-15 colon; assay: NCI-60 one-dose screen, 48 h (100 = growth as untreated, 0 = no growth, -100 = all killed); settings: 10 µM unless noted

| SMILES | growth |
| --- | --- |
| CN1CCN(Cc2ccc(NC(=O)c3cncc(C#Cc4cnc5ccc(N6CCN(C)CC6)nn45)c3)cc2C(F)(F)F)CC1 | -57% (active) |
| O=C(O)c1cn(C2CC2)c2cc(N3CCN(C(=O)CN4C(=O)CSC4=O)CC3)c(F)cc2c1=O | 112% (inactive) |
| NC/C(=C/F)COc1ccc2nc(NCc3cccnc3)oc2c1 | 109% (inactive) |
| C=C(C)[C@@H]1CC[C@]2(C(=O)NCCCCCN(CCC#N)CCC#N)CC[C@]3(C)[C@H](CC[C@@H]4[C@@]5(C)CCC(=O)C(C)(C)[C@@H]5CC[C@]43C)[C@@H]12 | 105% (inactive) |
| CCCCNNC(=O)c1ccc(-c2cccc(F)c2F)cc1 | 55.1% (inactive) |
| C#Cc1ccc(C(=O)NCc2ccc(/C=C/C(=O)c3nccn3C)cc2)cc1 | 2.77% (active) |
| COc1ccc(/C(N)=N/C(N)=N/c2nc3ccccc3s2)cc1 | 62.6% (inactive) |
| O=C(CN1CCN(c2cc(=O)[nH]c3ccc(F)cc23)CC1)Nc1ccc(Cl)cc1 | 79.3% (inactive) |
| Cc1ccc(-n2cc(/C=C/C(=O)c3ccc(O)cc3)c(-c3ccc(S(C)(=O)=O)cc3)n2)cc1 | 26% (inactive) |
| O=S(=O)(NCCCNc1nccc(-c2[nH]c(-c3ccccc3)nc2-c2ccc(Cl)c(O)c2)n1)c1cccc(F)c1 | 38.6% (inactive) |
| Cc1cc(-c2ccc(Cl)cc2)n(Cc2nnc(SCC(=O)Nc3ccc(S(N)(=O)=O)cc3)n2C2CCCCC2)n1 | 98.4% (inactive) |
| Oc1cccc2ccc(-c3nnc(SCc4ccc(O)c5ncccc45)n3-c3ccccc3)nc12 | 16.5% (inactive) |
